Test results: PubChem BioAssay (EPA / NIEHS)
Calls of active or inactive are those of the source. How the source made its calls: active means hit-call score of the fitted dose curve at least 0.9, where 1 is the maximum; inactive means score below 0.9.

Key:
Conditions in all cases: mRNA level, 48 h; actives raise or lower the signal
[1] = read-out: Bcl-2 (BAD) gene, BAD (gene 572); assay: LTEA_HepaRG_BAD: Life Technologies and Expression Analysis (LTEA) Assay for Bcl-2 (BAD) gene using HepaRG (AID 2283469)
How it was run: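 BAD transcript change, measured by qRT-PCR against three housekeeping genes and fitted in both directions relative to 0.5% DMSO, after 48 h chemical treatment of human HepaRG liver cells at concentrations up to 100 uM.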

[2] = read-out: Bcl-2 (BAX) gene, BAX (gene 581); assay: LTEA_HepaRG_BAX: Life Technologies and Expression Analysis (LTEA) Assay for Bcl-2 (BAX) gene using HepaRG (AID 2283470)
How it was run: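 HepaRG (human liver), 48 h exposure, duplicate wells. 8-pt curve, half-log from 100 uM, 0.5% DMSO. BAX transcript by TaqMan qRT-PCR; ACTB/GAPDH/POLR2A normalization; gain or loss vs DMSO baseline.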

[3] = read-out: adenosine kinase (ADK) gene, ADK (gene 132); assay: LTEA_HepaRG_ADK: Life Technologies and Expression Analysis (LTEA) Assay for adenosine kinase (ADK) gene using HepaRG (AID 2283471)
How it was run: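 Following 48 h exposure of HepaRG cells in 0.5% DMSO (top concentration 100 uM, duplicate wells), ADK mRNA induction or suppression was measured by qRT-PCR, normalised to ACTB/GAPDH/POLR2A, and fitted bidirectionally relative to vehicle.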

[4] = read-out: Alpha-fetoprotein (AFP) gene, AFP (gene 174); assay: LTEA_HepaRG_AFP: Life Technologies and Expression Analysis (LTEA) Assay for Alpha-fetoprotein (AFP) gene using HepaRG (AID 2283472)
How it was run: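 HepaRG, single lot; 48 h post-plating -> serum-free induction medium; cpd 8-pt, 100 uM top, half-log, 0.5% DMSO, duplicate, 48 h. RNA -> qRT-PCR AFP, norm ACTB/GAPDH/POLR2A. Bidirectional fit vs DMSO.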

[5] = read-out: Apolipoprotein A-V (APOA5) gene, APOA5 (gene 116519); assay: LTEA_HepaRG_APOA5: Life Technologies and Expression Analysis (LTEA) Assay for Apolipoprotein A-V (APOA5) gene using HepaRG (AID 2283474)
How it was run: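 HepaRG, 48 h chemical exposure in serum-free induction medium, 8-pt half-log series (top 100 uM), 0.5% DMSO vehicle, duplicates. Readout: APOA5 mRNA by qRT-PCR, housekeeping-normalized; bidirectional fit vs DMSO baseline.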

[6] = read-out: Apoptosis regulator Bcl-2 (Homo sapiens) (UniProt P10415); assay: LTEA_HepaRG_BCL2: Life Technologies and Expression Analysis (LTEA) Assay for Bcl-2 gene using HepaRG (AID 2283475)
How it was run: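 HepaRG, plated 48 h then switched to serum-free induction medium; dosed 48 h, 8 conc. (max 100 uM, half-log steps), duplicate, 0.5% DMSO. Lysis in RLT, RNA isolated, TaqMan qRT-PCR for BCL2; ACTB/GAPDH/POLR2A normalisation; bidirectional fit vs DMSO.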

[7] = read-out: Bcl-2 (BID) gene, BID (gene 637); assay: LTEA_HepaRG_BID: Life Technologies and Expression Analysis (LTEA) Assay for Bcl-2 (BID) gene using HepaRG (AID 2283476)
How it was run: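 Transcript levels of BID, measured by qRT-PCR and normalized to three housekeeping genes, were fitted bidirectionally against DMSO controls. Cells were HepaRG, dosed 48 h at up to 100 uM.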

[8] = read-out: Caspase-3 (Homo sapiens) (UniProt P42574); assay: LTEA_HepaRG_CASP3: Life Technologies and Expression Analysis (LTEA) Assay for cysteine-aspartic acid protease (CASP3) using HepaRG (AID 2283477)
How it was run: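 HepaRG, 48 h exposure, 8 conc. (top 100 uM, half-log steps, duplicate), 0.5% DMSO vehicle; qRT-PCR of CASP3 transcript, housekeeping-normalised (ACTB/GAPDH/POLR2A); bidirectional curve fit vs DMSO baseline.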

[9] = read-out: Cytochrome P450 (CYP24A1), CYP24A1 (gene 1591); assay: LTEA_HepaRG_CYP24A1: Life Technologies and Expression Analysis (LTEA) Assay for Cytochrome P450 (CYP24A1) using HepaRG (AID 2283478)
How it was run: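 qRT-PCR read-out: CYP24A1 transcript levels normalized to three housekeeping genes, bidirectional curve fits against 0.5% DMSO baseline. Human HepaRG cells treated 48 h with chemicals at eight concentrations from 100 uM in half-log steps.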

[10] = read-out: Cytochrome P450 (CYP1A2), CYP1A2 (gene 1544); assay: LTEA_HepaRG_CYP1A2: Life Technologies and Expression Analysis (LTEA) Assay for Cytochrome P450 (CYP1A2) using HepaRG (AID 2283479)
How it was run: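 HepaRG, 48 h exposure, top 100 uM, half-log 8-pt, 0.5% DMSO vehicle, duplicates. Readout: TaqMan qRT-PCR of CYP1A2 mRNA, housekeeping-normalized (ACTB/GAPDH/POLR2A). Gain/loss fit relative to DMSO baseline.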

[11] = read-out: cysteine-aspartic acid protease (CASP8), CASP8 (gene 841); assay: LTEA_HepaRG_CASP8: Life Technologies and Expression Analysis (LTEA) Assay for cysteine-aspartic acid protease (CASP8) using HepaRG (AID 2283480)
How it was run: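 HepaRG, 48 h exposure, duplicate wells; 8 conc, half-log from 100 uM, 0.5% DMSO. Serum-free induction medium. CASP8 mRNA by TaqMan qRT-PCR, norm. ACTB/GAPDH/POLR2A; gain/loss fitted vs DMSO.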

[12] = read-out: Cytochrome P450 (CYP2B6), CYP2B6 (gene 1555); assay: LTEA_HepaRG_CYP2B6: Life Technologies and Expression Analysis (LTEA) Assay for Cytochrome P450 (CYP2B6) using HepaRG (AID 2283481)
How it was run: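 Read-out is CYP2B6 mRNA by TaqMan qRT-PCR, normalized to three housekeeping genes and fitted bidirectionally against 0.5% DMSO baseline. Human HepaRG cells received test chemicals for 48 h, top concentration 100 uM, half-log dilutions.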

[13] = read-out: Cytochrome P450 2C19 (Homo sapiens) (UniProt P33261); assay: LTEA_HepaRG_CYP2C19: Life Technologies and Expression Analysis (LTEA) Assay for CYP2C19 using HepaRG (AID 2283482)
How it was run: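 HepaRG, 48 h chemical exposure, 8-pt half-log series from 100 uM in 0.5% DMSO, duplicates. Readout: CYP2C19 mRNA by TaqMan qRT-PCR, housekeeping-normalized. Bidirectional fit vs DMSO baseline; phenobarbital 1mM as induction control.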

[14] = read-out: CYP2C8 (gene 1558); assay: LTEA_HepaRG_CYP2C8: Life Technologies and Expression Analysis (LTEA) Assay for CYP2C8 using HepaRG (AID 2283483)
How it was run: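 CYP2C8 mRNA induction or loss, by qRT-PCR normalized to ACTB/GAPDH/POLR2A, is read in HepaRG cells after 48 h treatment. Concentrations run from 100 uM down in half-log dilutions, with 0.5% DMSO as vehicle and baseline.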

[15] = read-out: CYP2C9 (gene 1559); assay: LTEA_HepaRG_CYP2C9: Life Technologies and Expression Analysis (LTEA) Assay for CYP2C9 using HepaRG (AID 2283484)
How it was run: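 Cells plated 48 h, switched to serum-free induction medium, then treated in duplicate for 48 h at eight concentrations (max 100 uM, 0.5% DMSO). RNA then analysed by qRT-PCR for CYP2C9; curves fitted in both directions relative to DMSO.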

[16] = read-out: CYP2E1 (gene 1571); assay: LTEA_HepaRG_CYP2E1: Life Technologies and Expression Analysis (LTEA) Assay for CYP2E1 using HepaRG (AID 2283485)
How it was run: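 Human liver line HepaRG, plated 48 h, then serum-free induction medium + chemical x 48 h; 8-pt CRC from 100 uM, half-log, 0.5% DMSO, n=2. Readout: CYP2E1 mRNA qRT-PCR vs ACTB/GAPDH/POLR2A; bidirectional fit vs DMSO.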

[17] = read-out: CYP4A11 (gene 1579); assay: LTEA_HepaRG_CYP4A11: Life Technologies and Expression Analysis (LTEA) Assay for CYP4A11 using HepaRG (AID 2283486)
How it was run: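 CYP4A11 transcript levels were quantified by TaqMan qRT-PCR after HepaRG human liver cells were treated for 48 hours with test chemicals (top 100 uM, half-log dilutions, 0.5% DMSO). Gain or loss of signal was fitted relative to DMSO.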

[18] = read-out: Cytochrome P450 3A4 (Homo sapiens) (UniProt P08684); assay: LTEA_HepaRG_CYP3A4: Life Technologies and Expression Analysis (LTEA) Assay for CYP3A4 using HepaRG (AID 2283487)
How it was run: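 In a human hepatic line (HepaRG), duplicate wells were treated 48 h with up to 100 uM chemical in half-log dilutions. Endpoint: CYP3A4 mRNA induction or loss relative to 0.5% DMSO vehicle, by qRT-PCR.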

[19] = read-out: DNA damage-inducible transcript 3 (DDIT3), DDIT3 (gene 1649); assay: LTEA_HepaRG_DDIT3: Life Technologies and Expression Analysis (LTEA) Assay for DNA damage-inducible transcript 3 (DDIT3) using HepaRG (AID 2283488)
How it was run: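 HepaRG plated 48 h, switched to serum-free induction medium, dosed 48 h (100 uM top, half-log, 8 pts, 0.5% DMSO, n=2); RNA isolated; DDIT3 by qRT-PCR; bidirectional curve fit vs DMSO.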

[20] = read-out: BCL2L11 (gene 10018); assay: LTEA_HepaRG_BCL2L11: Life Technologies and Expression Analysis (LTEA) Assay for Bcl-2 (BCL2L11) gene using HepaRG (AID 2283473)
How it was run: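 HepaRG, 48 h exposure, 8-pt half-log series from 100 uM in 0.5% DMSO, duplicates; qRT-PCR (Fluidigm TaqMan) for BCL2L11, housekeeping-normalized; bidirectional curve fit relative to DMSO baseline.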

Measured: AC50

Chain of Apoptosis regulator Bcl-2 (Homo sapiens) (P10415 whole entry, looked up): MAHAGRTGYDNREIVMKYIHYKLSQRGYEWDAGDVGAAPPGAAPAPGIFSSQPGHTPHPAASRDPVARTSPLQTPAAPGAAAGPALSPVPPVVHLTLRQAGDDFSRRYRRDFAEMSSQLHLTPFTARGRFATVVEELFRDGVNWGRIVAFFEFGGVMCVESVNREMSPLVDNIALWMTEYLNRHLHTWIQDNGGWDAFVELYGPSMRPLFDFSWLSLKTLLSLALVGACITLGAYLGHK
Chain of Cytochrome P450 3A4 (Homo sapiens) (P08684 whole entry, looked up): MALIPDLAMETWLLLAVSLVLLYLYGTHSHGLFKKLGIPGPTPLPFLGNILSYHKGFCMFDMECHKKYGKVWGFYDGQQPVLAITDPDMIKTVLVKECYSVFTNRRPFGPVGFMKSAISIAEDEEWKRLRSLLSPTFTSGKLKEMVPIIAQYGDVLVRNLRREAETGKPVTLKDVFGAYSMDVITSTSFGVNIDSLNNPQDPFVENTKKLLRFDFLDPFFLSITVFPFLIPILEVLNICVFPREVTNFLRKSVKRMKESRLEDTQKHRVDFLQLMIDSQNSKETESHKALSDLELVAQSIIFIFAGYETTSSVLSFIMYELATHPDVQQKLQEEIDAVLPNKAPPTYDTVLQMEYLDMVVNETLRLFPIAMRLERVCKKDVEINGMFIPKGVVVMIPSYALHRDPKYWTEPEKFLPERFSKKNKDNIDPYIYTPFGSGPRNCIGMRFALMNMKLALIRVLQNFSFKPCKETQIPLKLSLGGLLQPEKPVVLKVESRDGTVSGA
Chain of Caspase-3 (Homo sapiens) (P42574 whole entry, looked up): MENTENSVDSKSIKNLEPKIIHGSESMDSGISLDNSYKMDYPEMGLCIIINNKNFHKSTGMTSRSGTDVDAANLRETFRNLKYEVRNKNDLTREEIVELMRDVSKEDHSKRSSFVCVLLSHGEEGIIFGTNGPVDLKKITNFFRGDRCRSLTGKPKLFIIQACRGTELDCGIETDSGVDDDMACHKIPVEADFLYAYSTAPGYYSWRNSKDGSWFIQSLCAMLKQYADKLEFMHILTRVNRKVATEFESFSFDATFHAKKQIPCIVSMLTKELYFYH
Chain of Cytochrome P450 2C19 (Homo sapiens) (P33261 whole entry, looked up): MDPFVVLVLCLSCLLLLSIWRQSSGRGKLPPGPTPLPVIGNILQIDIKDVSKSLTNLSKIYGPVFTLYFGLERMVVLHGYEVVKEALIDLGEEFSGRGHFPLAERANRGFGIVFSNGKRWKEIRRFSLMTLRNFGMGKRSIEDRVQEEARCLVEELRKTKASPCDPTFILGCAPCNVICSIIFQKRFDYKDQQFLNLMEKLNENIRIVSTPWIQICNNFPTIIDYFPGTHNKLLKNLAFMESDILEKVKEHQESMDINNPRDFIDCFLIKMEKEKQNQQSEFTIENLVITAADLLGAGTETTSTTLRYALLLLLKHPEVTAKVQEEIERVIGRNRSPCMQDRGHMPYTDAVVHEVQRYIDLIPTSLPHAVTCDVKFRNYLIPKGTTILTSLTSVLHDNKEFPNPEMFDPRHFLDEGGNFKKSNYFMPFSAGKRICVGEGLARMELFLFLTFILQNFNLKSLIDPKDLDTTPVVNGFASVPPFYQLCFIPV

C#C[C@]1(O)CC[C@H]2[C@@H]3CCc4cc(O)ccc4[C@H]3CC[C@@]21C
active: [12] 4.05 µM | [13] 50 µM | [14] 50 µM
not listed: [20]
inactive: all other assays above

COC(=O)c1ccc(C(=O)OC)cc1
inactive: all assays above

C[C@]12CC[C@@H]3c4ccc(O)cc4CC[C@H]3[C@@H]1CC[C@@H]2O
active: [4] 50 µM | [5] 68 µM | [10] 79.5 µM | [12] 1.73 µM | [13] 5.7 µM | [14] 4.16 µM | [16] 50 µM | [17] 76.9 µM | [18] 4.95 µM
inactive: all other assays above

CCCCOCCOCCO
inactive: all assays above
